The whole screen tested about 69,000 compounds, of which about 8,600 (12%) showed an effect of 50% or more. Shown is part of a subset that was picked to be rich in strong results.

The test deals with Plasmodium berghei. In words: Screen against P. berghei liver stage (PbLuc), transformed with Luciferase, at 10uM. The test is classed as functional, HepG2. Particulars: tested at 10 uM.
Consider `Cc1cn2c(n1)CCC(NC(=O)c1cc(C3CC3)[nH]n1)C2` (configuration not stated), for which the INHIBITION was -1.14%. To `O=C(c1cccnc1)N1Cc2ccccc2OCC1Cn1ccnc1` (configuration not stated) belongs 24.8%; to `CC(C)n1cc(S(=O)(=O)N2CCCC(N3CCCCC3)C2)cn1` (configuration not stated), 2.4%.

As to `O=C(c1cnccn1)N1CCN2C[C@H](Oc3cccc(F)c3)C[C@H]2C1`, the INHIBITION worked out at 47.5%.

On to `N#Cc1cc(NC(=O)c2ccccc2)ccc1N1CCC(O)CC1`, for which the INHIBITION is -4.86%. To `O=C(CN1CCCS1(=O)=O)Nc1cccc(COC2CCCCC2)c1` belongs 55.5%. On to `CC(C)C(C(=O)N1CCCN(Cc2cscn2)CC1)n1cncn1` (configuration not stated), for which the INHIBITION stood at -22.9%.

On to `CCc1nccn1CCCNC(=O)c1cnn(-c2ccccc2OC)c1`, for which the INHIBITION amounted to -1.45%. The same measure for `O=C(Nc1ccccc1)[C@H]1C[C@H]2CN(S(=O)(=O)c3ccccc3)C[C@@H]1O2`: 5.96%; for `N#CC1COCCN1C(=O)c1ccc2cc[nH]c2c1` (configuration not stated): 53.3%. The same measure for `CC(=O)N[C@H]1CCO[C@@H](c2cccc(NC(=O)c3cccc(F)c3)c2)C1`: 6.74%; for `COc1cccc(-c2nnn(C3CCN(CC(F)(F)F)C3=O)n2)c1` (configuration not stated): -73.4%; for `CN(C)C(=O)CCNC(=O)NCc1ccc(Br)cc1Cl`: 47.6%. `CCN(c1ccc(C(=O)N2CCC(C(N)=O)CC2)cc1)S(=O)(=O)CC`: the INHIBITION was determined as 47.3%. Consider `CS(=O)(=O)c1cccc(C(=O)N2CCCC(n3cccn3)C2)c1` (configuration not stated), for which the INHIBITION is 1.94%.

As for `CN(C(=O)C1CCN(Cc2cnc3ccccn23)CC1)c1ccccc1`, the INHIBITION was 58.2%. To `CN1CCn2c(-c3ccccc3)cnc2C12CCN(CC1CC1)CC2` belongs 29.8%; to `Cc1cc(Cc2ccc(S(=O)(=O)N3CCCC3)cc2)c(=O)[nH]n1`, 20.9%. To `O=C(c1cnc(C2CC2)s1)N1CCCC1Cn1cccn1` (configuration not stated) belongs 8.64%; to `O=C(Cc1ccccn1)N1CCC(c2noc(-c3ccncc3)n2)CC1`, -8.12%; to `CN(C)C(=O)CN1C(=O)[C@@H]2CC[C@H]1CN(Cc1ccccc1C#N)C2`, 23.9%. The same measure for `CCc1ccc(CCC(=O)N2CCC(=O)Nc3cccnc32)cc1`: 70.3%; for `COc1cccc(C(=O)Nc2ccc(OC3CCN(C)CC3)cc2)c1`: 49.2%.

On to `CN(C)C(=O)N1C[C@@H]2COC[C@]2(CNS(C)(=O)=O)C1`, for which the INHIBITION stood at 14.2%. To `CC(C)CN1CC[C@H]2OCC[C@@H](C(=O)N3CCCO3)[C@@H]2C1` belongs 47.9%; to `CCC[C@H]1CN(S(C)(=O)=O)C[C@@H]1NC(=O)COC(C)C`, 34.9%; to `COCCN(C)C[C@@H]1CN(C(=O)NC2CCCCC2)C[C@@H]1CO`, 50.2%. To `O=C(NC1CCC1)C1=NOC2(CCN(Cc3ccccc3)C2)C1` (configuration not stated) belongs 57.9%; to `c1ccc(COC[C@H]2CC[C@H]3[C@H](CCN3Cc3cccs3)O2)nc1`, 49.7%; to `CC(C)N1CCCC2(CCN(C(=O)COCC(F)(F)C(F)F)C2)C1=O` (configuration not stated), 50.2%. To `CC(C)NC(=O)N1CCN(C(=O)C2CCOCC2)CC2(CNC(=O)C2)C1` (configuration not stated) belongs 1.9%; to `CC(C)CN1C(=O)CO[C@@H]2CN(C(=O)NC(C)C)C[C@H]21`, 70.4%. Regarding `Cn1cccc1CN1CCC2(CC1)CC(Oc1cccnc1)C2`, the INHIBITION is listed as 24.6%. Consider `CCOC(=O)c1sc2ccsc2c1CNS(C)(=O)=O`, for which the INHIBITION is recorded as 7.925%. To `CN(C)C(=O)CN1C(=O)C[C@@H]2[C@@H]1CCN2Cc1cccc(C#N)c1` belongs 81.2%. Consider `Cn1ccnc1CNc1nccc(-c2ncnn2C)n1`, for which the INHIBITION amounted to -29%. As to `O=C(c1ccccc1Cl)N1CCN(CCc2ccccn2)CC1`, the INHIBITION was determined as 30%. For `CCn1cnnc1CNC(=O)N(C)Cc1cccc(OC(F)F)c1`, the INHIBITION was 36.1%.

As to `CNC(=O)CN(C)Cc1ccc(F)cc1Cl`, the INHIBITION amounted to -154%. To `COC(=O)C1(NCC(=O)Nc2cc(C)ccc2OC)CCCCC1` belongs 5.11%. To `COc1cccc(C(=O)N2CCN(Cc3nc(C(C)C)no3)CC2)c1` belongs 43.3%; to `O=C(c1ccc(=O)[nH]c1)N1CCC(Oc2cccc(C(F)(F)F)c2)CC1`, 50.1%.

As to `Cc1nn(CC(=O)O)c(C)c1NS(=O)(=O)c1cccc2ccccc12`, the INHIBITION was 2.97%.

As for `CCCc1nnsc1C(=O)N1CCN(CC(O)c2ccco2)CC1` (configuration not stated), the INHIBITION amounted to 7.85%. To `CS(=O)(=O)CCN1CCSCC1c1ccc(Cl)cc1` (configuration not stated) belongs 59.7%; to `CN(Cc1ccc(C2CC(=O)Nc3cc4[nH]ncc4cc32)o1)S(C)(=O)=O` (configuration not stated), 70.2%. Turning to `O=C(Nc1ccccn1)N(CCO)Cc1ccccc1Br`, the INHIBITION is given as 10.2%.

For `O=C(c1ccco1)N1CCCC(c2cc(C(F)F)n3ncnc3n2)C1` (configuration not stated), the INHIBITION is on record as 14.8%. As for `Cn1cc(CC2CCN(C(=O)NCCCc3ccc(O)cc3)C2)cn1` (configuration not stated), the INHIBITION was determined as 49.2%.

As to `COC(=O)C(NC(=O)C1CCC1)c1cc(F)ccc1F` (configuration not stated), the INHIBITION is -19.9%. Turning to `Cc1cc(-c2cnc(C(C)C)nc2CN(C)C(=O)c2ccccn2)on1`, the INHIBITION stood at 30.4%.

In the case of `N#Cc1cccc(OCCN2CCCC2C(=O)NCC(F)(F)F)c1` (configuration not stated), the INHIBITION came to 2.93%.

Take `O=C([C@@H]1C[C@@H]2CCN(CCc3ccccc3)C[C@H]2O1)N1CCCC1`: the INHIBITION is listed as 50%. To `CCn1nc(C)c(NC(=O)c2nnn(Cc3ccccc3)c2OC)c1C` belongs 27.5%. The same measure for `CN(C)c1cc(CNC(=O)c2cc(F)ccc2F)ccn1`: -2.53%; for `CS(=O)(=O)NCCNC(=O)C1(c2ccc(F)cc2)CC1`: 27.6%; for `Cc1ccc2c(n1)N(Cc1cccnc1)CCN(C1CCOCC1)C2`: 64.9%. To `Nc1nccnc1C1CN(C(=O)c2ccnnc2)CCO1` (configuration not stated) belongs 26.8%.

In the case of `O=c1[nH]nc(CCCN2CCOCC2)n1Cc1cccc(F)c1`, the INHIBITION was found to be 10.3%. For `CC(=O)NCCNC(=O)c1cnc(C(C)(C)C)s1`, the INHIBITION came out at 30.6%. To `NC(=O)CN1CCC(OCc2ccc(Cl)c(Cl)c2)CC1` belongs 33.1%; to `CN(C)c1ccc(C(=O)N2CCCC2c2cnn(C)c2)cn1` (configuration not stated), -13.3%. The same measure for `O=C(NCCC(=O)N1CCCCCC1)c1c(O)cc(F)cc1F`: 29.5%; for `O=S(=O)(c1ccccc1)N1C[C@@H]2CCCCN(Cc3cccs3)[C@@H]2C1`: 11.8%; for `Cn1nc(Cn2cccn2)c2c1CN(Cc1ccsc1)C2`: -41.8%. As to `CNC(=O)[C@@H]1CCO[C@@H]2CCN(C3CCOCC3)C[C@@H]21`, the INHIBITION is -46.9%. The same measure for `CC(C)CN1CCS(=O)(=O)[C@@H]2CCN(S(=O)(=O)CC(C)C)CC[C@@H]21`: 2.41%.
